The values below come from PubChem BioAssay (NCATS).

The target of assay [1] is Cytochrome P450 3A4 (Homo sapiens) (UniProt P08684). As to the kind of experiment: qHTS Assay for Inhibitors and Substrates of Cytochrome P450 3A4 (AID 884). Note: % is set by controls: 0 for no effect and ±100 for the full control effect; nearly all actives have a fitted effect of over 50% in size. The method in brief:
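Luminescent readout of luciferin produced by CYP3A4 (20 nM) dealkylation of Luciferin-PPXE, 25 uM (its KM). NADPH-driven reaction ran 60 min at RT after 10 min compound preincubation; data scaled to 57 uM ketoconazole as 100% inhibition.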
Background: Quantitative high-throughput screening tests each substance at several concentrations.

Assay [2] is described as follows: qHTS Assay for Lipid Storage Modulators (AID 1519; calls by dose curve). Conditions: Drosophila S3 cells, BODIPY lipid droplet/cell ratio, laser cytometry, cells loaded with oleic acid. A digest of the protocol:
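Cells seeded at 5,000 per well were treated with compounds over a concentration series and loaded with oleic acid (400 uM, as added). Lipid droplet fluorescence (488 nm excitation, 500-530 nm channel) was read by laser-scanning cytometry and normalized to 20 uM Triacsin C.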

Assay [3] addresses Ubiquitin carboxyl-terminal hydrolase 1 (Homo sapiens) (UniProt O94782). As to the kind of experiment: Inhibitors of USP1/UAF1: Pilot qHTS (AID 504865).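 Note: rhodamine fluorescence freed from ubiquitin-rhodamine substrate followed over time; top concentration of the series differs between compounds; % is set by controls: 0 for no effect and ±100 for the full control effect; nearly all actives have a fitted effect of over 35% in size.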 A digest of the protocol: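 Kinetic fluorescence assay: 1nM USP1/UAF1, 15 min compound preincubation, then 150nM Ub-Rho; 480/540 nm.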
Assay [4] addresses Rap guanine nucleotide exchange factor 3 (Homo sapiens) (UniProt O95398). As to the kind of experiment: Confirmatory qHTS for antagonist of cAMP-regulated guanine nucleotide exchange factor 3 (EPAC1) (AID 1645880).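 Note: plate controls were DMSO only for no effect and full effect of the ATA control for full effect; nearly all actives have a fitted effect of over 55% in size.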 The method in brief:
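Released BODIPY-GDP fluoresces less than Rap1-bound BODIPY-GDP; the signal is followed at 480/540 nm at 5-min intervals over 30 min, after 5 min at room temperature. Reactions contain 100 nM EPAC1, 250 nM RAP1B-BODIPY-GDP and 50 uM GDP; results are normalized to ATA and DMSO.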

Assay [5] has the same target. As to the kind of experiment: Confirmatory qHTS for agonist of cAMP-regulated guanine nucleotide exchange factor 3 (EPAC1) (AID 1645881).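 Note: EPAC1 catalysed release of BODIPY-GDP from Rap1B seen as fluorescence loss; 100% = effect of cAMP agonist control; nearly all actives have a fitted effect of over 75% in size.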
Assay [6] deals with Rap guanine nucleotide exchange factor 4 (Homo sapiens) (UniProt Q8WZA2). As to the kind of experiment: Confirmatory qHTS for agonist of cAMP-regulated guanine nucleotide exchange factor 4 (EPAC2) (AID 1645884).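 Note: nucleotide exchange releases bodipy-GDP from Rap1 and this lowers its fluorescence; % is set by controls: 0 for no effect and ±100 for the full control effect; nearly all actives have a fitted effect of over 65% in size.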
Sequence of Rap guanine nucleotide exchange factor 4 (Homo sapiens) (Q8WZA2 whole entry, looked up, the tested form may be a part): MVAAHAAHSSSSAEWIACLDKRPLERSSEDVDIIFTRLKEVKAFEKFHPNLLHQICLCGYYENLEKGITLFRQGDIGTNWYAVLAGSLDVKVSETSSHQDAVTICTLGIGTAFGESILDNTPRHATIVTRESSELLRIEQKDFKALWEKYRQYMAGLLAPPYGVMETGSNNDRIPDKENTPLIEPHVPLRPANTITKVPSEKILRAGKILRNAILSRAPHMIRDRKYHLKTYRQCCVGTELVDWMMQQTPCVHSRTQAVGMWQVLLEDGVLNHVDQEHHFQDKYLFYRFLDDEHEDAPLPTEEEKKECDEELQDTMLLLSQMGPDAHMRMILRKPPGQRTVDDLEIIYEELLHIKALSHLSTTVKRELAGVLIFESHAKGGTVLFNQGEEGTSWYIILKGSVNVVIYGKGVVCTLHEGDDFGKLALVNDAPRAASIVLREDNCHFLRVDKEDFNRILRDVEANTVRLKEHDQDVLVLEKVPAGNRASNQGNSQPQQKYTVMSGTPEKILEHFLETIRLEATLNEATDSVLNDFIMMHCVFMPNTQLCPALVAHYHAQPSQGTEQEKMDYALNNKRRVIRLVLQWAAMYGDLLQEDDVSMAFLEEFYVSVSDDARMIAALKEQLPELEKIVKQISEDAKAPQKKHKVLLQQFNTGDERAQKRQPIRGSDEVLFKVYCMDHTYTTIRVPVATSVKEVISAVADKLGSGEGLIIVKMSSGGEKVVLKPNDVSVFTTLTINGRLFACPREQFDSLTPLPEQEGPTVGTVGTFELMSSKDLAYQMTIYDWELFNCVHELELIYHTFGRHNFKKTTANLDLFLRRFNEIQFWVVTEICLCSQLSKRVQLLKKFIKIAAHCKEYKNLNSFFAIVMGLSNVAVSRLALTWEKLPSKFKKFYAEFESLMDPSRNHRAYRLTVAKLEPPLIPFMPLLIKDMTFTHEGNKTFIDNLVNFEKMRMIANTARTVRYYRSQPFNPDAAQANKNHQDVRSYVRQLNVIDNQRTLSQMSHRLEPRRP
Assay [7] relates to Zika virus NS2B-NS3 protease. In words: Primary screen GU AMC qHTS for Zika virus inhibitors (AID 1347154).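 Note: 0% = no-inhibitor control and -100% = no-enzyme control; nearly all actives have a fitted effect of over 70% in size.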 A digest of the protocol: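 Unlinked Zika NS2B hydrophilic domain/NS3 protease domain noncovalent complex (25 nM final) in 10 mM Tris-HCl pH 8.0, 0.01% Tween 20, with AMC peptide substrate. Fluorescence (ex 340, em 450 nm) change over 15 min, room temperature; percent inhibition fitted to 4-parameter Hill equation.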

A short description of assay [8]: Primary qHTS for small molecule stabilizers of the endoplasmic reticulum resident proteome: Secreted ER Calcium Modulated Protein (SERCaMP) assay (AID 1508630). Note: % is set by controls: 0 for no effect and ±100 for the full control effect. The method in brief: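 The SH-SY5Y reporter protocol was run at 3 concentrations up to 38.3 uM (primary) or 11 concentrations (follow-up): 16 h compound, 100 nM thapsigargin for 4 h, then extracellular luciferase luminescence.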

Assay [9] can be described thus: AP1 Signaling Pathway (AID 357; active = well fitted curve in either direction with a large enough effect, not every such curve was filed as active;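 note: ME-180 reporter cells stimulated with EGF at its EC50 level; % is set by controls: 0 for no effect and ±100 for the full control effect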). A digest of the protocol:
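Cells are seeded overnight, exposed to compound titrations and an EC50 level of EGF for 5 hours at 37 °C, then loaded with CCF4 dye for 2.5 hours. Beta-lactamase activity under the AP-1 element is read as a blue/green ratio.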

Assay [10] can be described thus: NFAT Signaling Pathway (AID 444; active = well fitted curve in either direction with a large enough effect, not every such curve was filed as active;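 note: carbachol stimulus at about its EC50 of 1 µM final; % is set by controls: 0 for no effect and ±100 for the full control effect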). Conditions: Jurkat NFAT-bla M1, carbachol, beta-lactamase ratio, 5 h; at 17.2 µM (top of the series). The method in brief:
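Jurkat cells carrying an NFAT-driven β-lactamase reporter and co-transfected muscarinic M1 receptor were treated with compound plus carbachol (1 uM final, an EC50 level) for 5 h at 37 °C. CCF4 loading followed for 1 h at RT; 460/530 nm ratio gave %activity.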

Assay [11] in a line: Stat Signaling Pathway (AID 446; active = well fitted curve in either direction with a large enough effect, not every such curve was filed as active;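 note: ME-180 cervical cancer cells given 40 pM IL-6 alongside compound; SIE-controlled beta-lactamase reporter measured as 460/530 nm FRET emission ratio; % is set by controls: 0 for no effect and ±100 for the full control effect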). The method in brief: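 Overnight-plated ME-180 cells bearing a STAT Inducible Element beta-lactamase reporter; 5 h co-exposure to compound and 40 pM IL-6; values normalized to 300 pM IL-6 and 125 nM JAK inhibitor controls.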
The target in assay [12] is Glucocorticoid receptor (Homo sapiens) (UniProt P04150). In words: GR-GFP Redistribution (AID 450;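 active = compounds whose dose series gives a full or clear partial fitted curve of increased nuclear translocation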; note: potency is the fitted concentration of half-maximal effect). Conditions: U2OS GR-GFP nuclear translocation, laser cytometry, 2 h.
Sequence of Glucocorticoid receptor (Homo sapiens) (P04150 whole entry, looked up): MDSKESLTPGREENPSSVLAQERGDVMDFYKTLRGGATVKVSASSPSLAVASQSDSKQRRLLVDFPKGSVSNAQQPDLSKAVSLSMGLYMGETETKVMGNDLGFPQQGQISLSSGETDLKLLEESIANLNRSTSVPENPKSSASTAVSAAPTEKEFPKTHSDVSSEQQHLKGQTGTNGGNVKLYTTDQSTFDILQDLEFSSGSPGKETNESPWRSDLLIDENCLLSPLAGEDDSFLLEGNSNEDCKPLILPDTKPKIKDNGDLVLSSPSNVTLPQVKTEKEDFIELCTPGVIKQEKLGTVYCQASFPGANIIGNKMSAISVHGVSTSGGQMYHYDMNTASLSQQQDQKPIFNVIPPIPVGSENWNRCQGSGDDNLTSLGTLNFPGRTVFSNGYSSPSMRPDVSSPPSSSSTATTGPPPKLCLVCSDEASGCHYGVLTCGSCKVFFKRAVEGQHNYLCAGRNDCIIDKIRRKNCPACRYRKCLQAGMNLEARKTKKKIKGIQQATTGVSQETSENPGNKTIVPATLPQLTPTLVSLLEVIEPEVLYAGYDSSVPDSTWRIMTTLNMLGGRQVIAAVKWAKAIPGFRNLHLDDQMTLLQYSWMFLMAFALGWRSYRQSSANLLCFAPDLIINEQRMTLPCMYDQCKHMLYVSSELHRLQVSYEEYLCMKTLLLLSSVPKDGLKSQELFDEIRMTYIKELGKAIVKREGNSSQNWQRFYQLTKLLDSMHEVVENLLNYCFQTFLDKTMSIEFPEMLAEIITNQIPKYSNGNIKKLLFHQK
Assay [13] has the same target. As to the kind of experiment: GR-EFC Redistribution (AID 451; calls by dose curve; note: potency is the fitted concentration of half-maximal effect). The note with it: CHO-K1 GR-EFC translocation, beta-gal luminescence, 2 h. A digest of the protocol:
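CHO-K1 cells stably expressing nuclear-localized β-gal enzyme acceptor and GR fused C-terminally to the enzyme donor fragment; ligand-driven nuclear translocation restores β-gal by complementation. Compounds titrated up to 46 uM final, 2 h at 37 °C; luminescence read.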

The target of assay [14] is Mitogen-activated protein kinase 10 (Mus musculus) (UniProt Q61831). As to the kind of experiment: JNK3 AlphaScreen Assay (AID 530; active = well fitted curve in either direction with a large enough effect, not every such curve was filed as active). A digest of the protocol:
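Biotinylated GST-cJun(1-79) served as substrate for JNK3 in HepG2 lysates stimulated with IL-1beta and TNF-alpha. ATP was 10 uM final, pH 7.6. Ser73 phosphorylation was quantified by AlphaScreen (680 nm excitation).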
Background: Alpha assays give light when donor and acceptor beads are brought close together.

Assay [15] addresses 3',5'-cyclic-AMP phosphodiesterase 4B (Homo sapiens) (UniProt Q07343). As to the kind of experiment: qHTS Assay for Inhibitors of PDE-IV (AID 607; active = well fitted activation curve with a large enough effect in the main read-out, with a control signal flat, not every such curve was filed as active; note: % of control where 0% means no effect). A digest of the protocol:
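Live HEK293 cells with a modified cyclic nucleotide-gated (CNG) channel report intracellular cAMP via membrane-potential dye fluorescence (ex 535/em 590 nm). Endogenous PDE-IV was targeted. Compounds were tested at up to 22.9 uM final; RO 20-1724 100 uM served as control.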

The mark [16] stands for this setting: measured here: cell count channel max response.
[17] abbreviates: measured here: lipid channel max response.

Records with an inconclusive call do not appear. Activity calls are given as the source filed them. Unless noted, calls come from the whole dose curve; as a rule, active = well fitted curve in the direction sought with a large enough effect; inconclusive = small, poorly fitted or top-dose-only effect, or another doubt; inactive = no such curve, though single readings can be large; an effect the other way counts as inactive or inconclusive. Where a SMILES comes first, the peptide text is derived from it.

Sequence of Ubiquitin carboxyl-terminal hydrolase 1 (Homo sapiens) (O94782 whole entry, looked up): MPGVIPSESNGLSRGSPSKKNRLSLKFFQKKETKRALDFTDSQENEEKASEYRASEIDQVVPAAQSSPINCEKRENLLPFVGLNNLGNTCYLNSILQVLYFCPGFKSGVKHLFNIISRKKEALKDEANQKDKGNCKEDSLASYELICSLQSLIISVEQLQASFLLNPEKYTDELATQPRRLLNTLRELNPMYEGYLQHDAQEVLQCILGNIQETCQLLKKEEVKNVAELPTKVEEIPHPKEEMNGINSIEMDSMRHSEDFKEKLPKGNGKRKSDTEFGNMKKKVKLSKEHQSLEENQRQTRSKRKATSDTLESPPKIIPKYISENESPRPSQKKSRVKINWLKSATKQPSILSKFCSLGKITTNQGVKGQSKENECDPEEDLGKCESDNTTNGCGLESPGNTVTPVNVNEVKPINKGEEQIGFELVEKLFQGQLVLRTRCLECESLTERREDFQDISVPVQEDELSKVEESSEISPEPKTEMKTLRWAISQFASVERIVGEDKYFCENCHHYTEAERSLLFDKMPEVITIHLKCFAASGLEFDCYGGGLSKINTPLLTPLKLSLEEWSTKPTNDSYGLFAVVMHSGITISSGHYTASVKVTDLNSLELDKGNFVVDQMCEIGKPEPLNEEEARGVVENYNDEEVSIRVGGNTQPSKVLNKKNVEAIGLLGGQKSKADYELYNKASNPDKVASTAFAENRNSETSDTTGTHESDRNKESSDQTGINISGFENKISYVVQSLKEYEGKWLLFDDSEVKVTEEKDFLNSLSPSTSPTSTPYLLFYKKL
Sequence of Rap guanine nucleotide exchange factor 3 (Homo sapiens) (O95398 whole entry, looked up): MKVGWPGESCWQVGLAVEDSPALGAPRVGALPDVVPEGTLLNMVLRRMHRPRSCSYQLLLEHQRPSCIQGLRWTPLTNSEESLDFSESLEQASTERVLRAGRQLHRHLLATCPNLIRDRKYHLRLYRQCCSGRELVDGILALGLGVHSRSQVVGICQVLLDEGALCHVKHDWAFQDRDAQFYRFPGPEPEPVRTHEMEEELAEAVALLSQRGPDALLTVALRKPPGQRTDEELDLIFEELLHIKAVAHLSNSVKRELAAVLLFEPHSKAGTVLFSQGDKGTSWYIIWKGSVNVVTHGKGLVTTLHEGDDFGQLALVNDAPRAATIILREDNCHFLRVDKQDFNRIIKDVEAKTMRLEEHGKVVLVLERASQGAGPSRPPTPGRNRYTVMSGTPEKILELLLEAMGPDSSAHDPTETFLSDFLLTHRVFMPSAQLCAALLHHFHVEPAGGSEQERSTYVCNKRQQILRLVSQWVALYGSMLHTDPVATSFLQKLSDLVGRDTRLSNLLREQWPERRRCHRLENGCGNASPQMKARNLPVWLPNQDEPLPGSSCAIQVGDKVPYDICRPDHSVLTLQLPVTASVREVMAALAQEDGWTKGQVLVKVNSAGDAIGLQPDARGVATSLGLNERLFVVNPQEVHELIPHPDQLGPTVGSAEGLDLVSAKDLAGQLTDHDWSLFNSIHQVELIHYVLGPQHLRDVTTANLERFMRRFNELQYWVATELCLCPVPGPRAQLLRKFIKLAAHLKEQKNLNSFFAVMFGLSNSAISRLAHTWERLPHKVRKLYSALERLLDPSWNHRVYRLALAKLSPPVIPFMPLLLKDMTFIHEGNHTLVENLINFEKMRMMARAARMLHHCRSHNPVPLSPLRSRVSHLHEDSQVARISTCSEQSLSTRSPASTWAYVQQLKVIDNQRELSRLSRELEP
Sequence of 3',5'-cyclic-AMP phosphodiesterase 4B (Homo sapiens) (Q07343 whole entry, looked up): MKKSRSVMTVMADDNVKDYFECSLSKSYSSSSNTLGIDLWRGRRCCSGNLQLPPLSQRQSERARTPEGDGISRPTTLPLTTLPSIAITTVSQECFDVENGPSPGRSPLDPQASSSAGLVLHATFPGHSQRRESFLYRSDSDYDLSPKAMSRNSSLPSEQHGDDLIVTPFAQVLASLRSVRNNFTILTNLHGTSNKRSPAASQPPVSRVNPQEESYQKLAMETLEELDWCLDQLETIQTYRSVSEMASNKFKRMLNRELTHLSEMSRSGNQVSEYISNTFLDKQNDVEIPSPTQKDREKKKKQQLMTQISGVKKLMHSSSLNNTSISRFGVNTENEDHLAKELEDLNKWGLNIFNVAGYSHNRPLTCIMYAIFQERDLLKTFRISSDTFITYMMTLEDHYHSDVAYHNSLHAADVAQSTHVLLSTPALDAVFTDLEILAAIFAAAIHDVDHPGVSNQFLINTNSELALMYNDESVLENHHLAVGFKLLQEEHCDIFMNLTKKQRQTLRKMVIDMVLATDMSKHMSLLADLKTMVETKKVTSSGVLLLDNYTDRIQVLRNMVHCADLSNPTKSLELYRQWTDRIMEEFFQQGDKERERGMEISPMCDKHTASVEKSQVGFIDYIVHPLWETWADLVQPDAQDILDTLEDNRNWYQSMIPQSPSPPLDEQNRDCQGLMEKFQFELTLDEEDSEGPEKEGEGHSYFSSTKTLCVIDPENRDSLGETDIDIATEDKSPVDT
Sequence of Cytochrome P450 3A4 (Homo sapiens) (P08684 whole entry, looked up): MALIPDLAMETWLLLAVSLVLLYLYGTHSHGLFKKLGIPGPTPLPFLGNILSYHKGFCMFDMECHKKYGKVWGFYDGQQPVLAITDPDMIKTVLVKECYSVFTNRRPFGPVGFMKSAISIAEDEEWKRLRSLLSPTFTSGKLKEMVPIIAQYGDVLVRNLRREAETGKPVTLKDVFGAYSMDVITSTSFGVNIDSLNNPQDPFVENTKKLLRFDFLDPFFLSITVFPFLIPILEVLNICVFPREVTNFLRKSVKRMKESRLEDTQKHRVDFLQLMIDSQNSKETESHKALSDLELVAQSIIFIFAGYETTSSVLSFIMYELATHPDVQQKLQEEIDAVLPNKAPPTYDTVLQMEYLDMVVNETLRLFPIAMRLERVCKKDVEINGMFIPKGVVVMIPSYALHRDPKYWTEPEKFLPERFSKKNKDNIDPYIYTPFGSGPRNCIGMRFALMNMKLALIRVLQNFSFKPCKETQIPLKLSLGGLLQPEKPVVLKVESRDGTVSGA

In the case of `Cn1c2c(c3ccccc31)CCNCC2`, the Potency result in [1] is “inactive”.
With `CN1C(=O)COc2c(C(=O)N[C@@H]3CN4CCC3CC4)cc(Cl)cc21`, the activity change, negative = inhibition in [2] (at 57.5 µM (top of the series)) is 3.71% (inactive). In addition, the max response in assay [2] (setting [16]) came out at 5.55%; in [2] (setting [17]), 11.3%.
Regarding `CCCCCCC[n+]1ccc(-c2cc[n+](CCCCCCC)cc2)cc1`, the Potency result in [3] was “inactive”.
As to `CN1[C@@H]2CC[C@H]1CC(OC(c1ccc(F)cc1)c1ccc(F)cc1)C2` (stereo not given in full), the Potency result in assay [3] is “inactive”.
`CC(C)(O)[C@H]1O[C@@H]2CC[C@]3(C)[C@@]4(C)c5[nH]c6ccccc6c5C[C@@H]4CC[C@]3(O)C2=CC1=O`: the Potency result in assay [4] was “inactive”. Also, the outcome in assay [5] and in [6] was inactive.
Take `CN(CC(=O)N[C@H](CO)Cc1ccccc1)C(=O)[C@H](CCS(C)=O)NC(=O)[C@@H](N)Cc1ccc(O)cc1` (stereo not given in full) (HELM PEPTIDE1{Y.[CS(=O)CC[C@H](N[*:1])C(=O)[*:2]].[Sar].[OC[C@H](Cc1ccccc1)N[*:1]]}$$$$V2.0): the figures for the activity change, negative = inhibition in assay [7] and in [8] were 16.9% [at 6.83 µM] (inactive) and -13.2% [at 3.88 µM] (inactive), respectively.
In the case of `CC1CC2CCC(O2)C(C)C(=O)OC(C)CC2CCC(O2)C(C)C(=O)OC(C)CC2CCC(O2)C(C)C(=O)OC(C)CC2CCC(O2)C(C)C(=O)O1` (stereo not given), the Potency entry in assay [7] and in assay [8] was “inactive” each time.
Turning to `CC1=C2CC3C(CC=C4C[C@@H](O)CC[C@@]43C)[C@@H]2CC[C@]12O[C@@H]1C[C@H](C)CN[C@H]1[C@H]2C` (stereo not given in full), the Potency result in assay [7] and in assay [8] was “inactive” in each case.
Consider H-YPFVEPI-OH, for which the activity change, negative = inhibition in assay [7] was -10.5% [at 6.83 µM] (inactive); in assay [8], -11.8% [at 3.88 µM] (inactive).
With `CCCC[C@@H](C)[C@@H](OC(=O)C[C@@H](CC(=O)O)C(=O)O)[C@H](C[C@@H](C)C[C@H](O)CCCC[C@@H](O)C[C@H](O)[C@H](C)N)OC(=O)C[C@H](CC(=O)O)C(=O)O`, the Potency entry in assay [7] and in assay [8] was “inactive” each time.
Take `c1cncc(C2=NCCC2)c1`: the result in assay [9], in [11] and in assay [14] was inactive. For the same compound, the activity change, negative = inhibition was -0.876% (inactive) in assay [10] and -0.221% (inactive) in assay [2] (at 25.7 µM (top of the series)). The Potency in assay [12] and in [13] was > 20.6 µM (inactive) in each case. Further, the Potency entry in [15], in [3], in [7] and in [8] was “inactive” in each case. The max response in [2] (setting [16]) and in [2] (setting [17]) was -18.1% throughout.
On to `CCCCC/C=C\C[C@@H](/C=C/C=C\C/C=C\CCCC(=O)O)OO`, for which the activity change, negative = inhibition in assay [7] is 11.4% [at 0.59 µM] (inactive); in assay [8], -39.3% [at 0.478 µM] (inactive).
In the case of `N#CC(C#N)=Cc1cc(O)c(O)c([N+](=O)[O-])c1`, the Potency result in [7] and in assay [8] was “inactive” each time.
In the case of `O=C(NC1CCCCC1)c1cn(CCN2CCOCC2)c2cc(Cl)ccc2c1=O`, the Potency result in assay [7] and in [8] was “inactive” throughout.
Regarding `Cc1ccc2c(c1)Cc1c(C(=O)NC3CCCCC3)nn(-c3ccc(Cl)cc3Cl)c1-2`, the Potency entry in [7] and in assay [8] was “inactive” each time.
